# About 2,900 (47%) of roughly 6,200 compounds were called active. The set was probably picked from earlier hits. The list shows a part of the results. Unmarked numbers belong to inactive results. Cut-off read from the data, not from the text of the source: active = inhibition above about 50%; inactive = the rest.
# Experiment: Mycobacterium tuberculosis growth inhibition, primary screen (AID 1259343)
# Conditions: inhibition: at 10 µM, hits give high values; outcome: 10 uM
row,Compound,inhibition
1,Cc1cc(I)ccc1N,83.3% (active)
2,Nc1nc(-c2ccc(Cl)s2)cs1,86.7% (active)
3,CCCCc1nnc(-c2cc3ccccc3[nH]2)o1,18.4%
4,N/C(=N/O)c1cncc(OCC(F)(F)F)n1,92% (active)
5,O=C(NCc1ccccc1)c1cccc(OC2CCN(C3Cc4ccccc4C3)CC2)c1,82.7% (active)
6,Cn1nc([N+](=O)[O-])nc1Oc1ccc(Br)cc1,68.9% (active)
7,CC1CC1C(=O)Nc1ccc(-n2nccc2C(F)(F)F)cc1 (stereo not given),40%
8,N#CC1(C(=O)Nc2nc(-c3cccc(C(F)(F)F)c3)cs2)CCCC1,55.5% (active)
9,FC(F)Oc1ccc(C2=NNC(=NC3CC3)SC2)cc1,18.9%
10,c1ccc(-n2nnc3c(SCc4cccnc4)ncnc32)cc1,61.4% (active)
11,CC(C)(C)c1ccc(-c2nnc(SCC(N)=O)o2)cc1,98.8% (active)
12,Fc1ccccc1OCC1CCCN(Cc2nc(-c3cccs3)no2)C1 (stereo not given),47%
13,COc1ccc(-n2nnc3c(SCC(N)=O)ncnc32)cc1,14.3%
14,Cc1c(-c2cccc(NC(=O)Nc3ccccc3)c2)nc2ncccn12,18.8%
15,CCN(CC)c1nc2sc(C(=O)NC3(C)CCCC3)cc2s1,32.9%
16,CC(C)(C)c1cc(/C=C(\C#N)C(N)=S)cc(C(C)(C)C)c1O,102% (active)
17,O=C(C=Cc1ccc(Br)o1)NC1CCCCCC1,89.5% (active)
18,CNC(Cc1ccc(Br)cc1)Cc1ccc(Br)cc1,68.1% (active)
19,CC(C)(C)C(=O)NC(=S)NC1=CC2N=C(c3ccncc3)OC2C=C1 (stereo not given),54.2% (active)
20,COc1cccc(-c2coc3c(C)c4oc(=O)c(CCC(=O)O)c(C)c4cc23)c1,47%
21,O=C(Nc1ccc(Oc2ccccc2F)cc1)C1CCN(C(=O)CCc2ccccc2)CC1,90.6% (active)
22,COc1ccc2c(c1)CCC1C2CC[C@@]2(C)C1CC[C@@H]2O (stereo not given in full),46%

row,Compound,inhibition
1,Cc1ccc(NC(=O)c2ccc(S(N)(=O)=O)c(C)c2)cc1C,31.7%
2,Cc1cc2nn(-c3ccc(C(C)C)cc3)nc2cc1N,14.7%
3,CCOc1ccc(-c2n[nH]c(=S)o2)cc1,48.7%
4,Nc1nnc(SCC(=O)c2ccc(OCc3ccccc3)cc2)s1,86.1% (active)
5,CCc1cccc(NC(=O)Cn2nc3ccc(SC(C)C)nn3c2=O)c1,77.8% (active)
6,Cc1ncc(CN2CCCC(C(=O)Nc3cccc(-c4ccc(F)cc4)c3)C2)s1 (stereo not given),61.6% (active)
7,Cc1cc(C)n2c(NCc3ccccc3)c(-c3ccc(Cl)cc3)nc2c1,51.4% (active)
8,OC(c1cn2cc(-c3ccc(F)cc3)nc2s1)(C(F)(F)F)C(F)(F)F,15.3%
9,COc1ccc(-c2[nH]ncc2CNC(=O)CC2COCCN2)cc1 (stereo not given),-11.1%
10,COc1ccc(NC(=O)c2ccc(-c3ccc(C(C)=O)cc3)o2)cn1,-28.8%
11,O=C(CSC(F)(F)F)Nc1cnn(-c2ccccc2)c1,63.6% (active)
12,CCOC(=O)C1(Cc2cccc(Cl)c2)CCCN(C(=O)CCC(F)(F)F)C1 (stereo not given),-43.9%
13,OC(CCc1ccccc1)C1CCN(Cc2nc(Cc3ccccc3F)no2)CC1 (stereo not given),43.5%
14,CN(Cc1ccc(F)cc1)Cc1nc(Cc2ccccc2Cl)no1,89.3% (active)
15,CCOC(=O)c1c(N)sc(C(N)=O)c1C,84.7% (active)
16,O=C(Nc1ccc(-c2cccc(F)c2)cc1)C1CCCN(C(=O)C2CCOCC2)C1 (stereo not given),76.7% (active)
17,COc1ccccc1C=NNC(=O)c1cc(C23CC4CC(CC(C4)C2)C3)[nH]n1,99.6% (active)
18,CCCCc1ccc(NC(=O)/C=C/c2cnn(C)c2C)cc1,93.3% (active)
19,CC(C)CC(=O)Nc1nnc(C(C)(C)C)s1,17.4%
20,FC(F)(F)c1nnc2sc(Cc3cccc4ccccc34)nn12,71.8% (active)
21,Cc1ccc(OCc2cc(C(=O)N(C)CCc3ccccc3)no2)cc1C,93.7% (active)
22,S=c1[nH]nc(-c2ccc(Cl)cc2)o1,41.4%

row,Compound,inhibition
1,CC(=O)N1N=C(c2ccco2)OC1C(=O)N[C@@H]1C[C@@H]2C[C@H](C1C)C2(C)C (stereo not given in full),8.4%
2,COc1ccc(-c2cnnc(NCCC3=CCCCC3)n2)c(OC)c1,inactive
3,NC(Cc1ccc(F)cc1)c1csc(Nc2cc(Oc3ccccc3)ncn2)n1 (stereo not given),54.2% (active)
4,O=C1NC(=Nc2ccccc2Cl)S/C1=C\c1ccsc1,59.3% (active)
5,CC(=O)Nc1cccc(N=C2NN=C(C34CC5CC(CC(C5)C3)C4)CS2)c1,35.4%
6,S=C(NCC1CCCO1)Nc1ccc(N2CCCCC2)cc1 (stereo not given),60.7% (active)
7,C=Cc1ccc(CSc2nncn3c2cc2occc23)cc1,31.6%
8,O=C(Nc1ccc(Cl)c(Cl)c1)c1occc1COc1ccccc1,32.6%
9,CSc1c(C#N)c(SCC(=O)c2cc3ccccc3oc2=O)[nH]c(=O)c1C#N,83% (active)
10,Cc1ccccc1CN1CCN(c2ccc(S(=O)(=O)C(F)F)cc2)CC1,27.6%
11,COc1cccc(-c2nc3ccc(-c4cccc(Cl)c4)cn3c2CN2CCNCC2)c1,23.2%
12,Cc1nc(COc2ccc3c(-c4ccccc4F)noc3n2)cs1,62.8% (active)
13,CNC(=O)c1ccc(N(C)Cc2ccc(Cl)s2)nc1,18.8%
14,CC1(C)C2CCC1(C)C(NS(=O)(=O)Cc1ccccc1)C2 (stereo not given),7.59%
15,Brc1ccccc1-c1nnc(SCc2ncc(-c3ccccc3)o2)o1,-4.92%
16,O=C(C=Cc1cccs1)NC1CCCC1,21.5%
17,OC(c1ccccc1)c1nc(/C=C/c2ccccc2)cs1 (stereo not given),47.4%
18,O=C(NCC1(c2ccccc2)CC1)c1cc(Cl)ccc1O,94.2% (active)
19,Cc1cc(C(=O)O)c(C)n1C,-7.58%
20,CCN1CCc2c(sc(NC(=O)c3ccc([N+](=O)[O-])cc3)c2-c2nc3ccccc3s2)C1,42.7%
21,CCN1CCc2c(sc(NC(=O)c3ccc(OC)c(OC)c3)c2-c2nc3ccccc3s2)C1,28.1%

# From PubChem BioAssay AID1259343 (VanderVen Lab, College of Veterinary Medicine, Cornell …, 2017)
